Cruzain Triton: inhibitors of Trypanosoma cruzi cruzain with detergent; purified cruzain, Z-FR-AMC fluorescence, 0.01% Triton; AID 1478; Potency, µM, most hits filed as inhibitors; 0.43% of 200,000 active; P25779; further: nearly all actives have a fitted effect of over 40% in size
Target sequence (P25779 123-467 limits assumed): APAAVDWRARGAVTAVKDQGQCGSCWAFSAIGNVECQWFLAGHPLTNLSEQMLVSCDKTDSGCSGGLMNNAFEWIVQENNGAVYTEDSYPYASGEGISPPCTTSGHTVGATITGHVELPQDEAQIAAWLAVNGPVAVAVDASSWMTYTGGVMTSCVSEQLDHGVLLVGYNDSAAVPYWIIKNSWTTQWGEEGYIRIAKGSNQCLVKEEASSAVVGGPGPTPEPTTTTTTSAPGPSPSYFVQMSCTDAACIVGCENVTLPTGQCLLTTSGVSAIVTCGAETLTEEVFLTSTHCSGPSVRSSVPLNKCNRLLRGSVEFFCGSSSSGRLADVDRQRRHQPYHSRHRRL
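Z-FR-AMC hydrolysis (2 uM substrate) by cruzain (1.5 nM) monitored kinetically at ex 360/em 450 nm after 15 min room-temperature compound exposure; 0.01% Triton X-100, pH 5.5, 5 mM DTT.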
NS1 function inh: influenza NS1 inhibition. 0.4% of 270,000 active. Potency, µM (doses to about 46.1 µM); calls by dose curve; further: actives are rising curves; nearly all actives have a fitted effect of over 50% in size
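Read-out: OD600 growth recovery of NS1-expressing budding yeast. Cells grown overnight at 30C in -URA glucose medium, washed, resuspended and diluted 1:100 in 2% galactose assay medium, pH 6.0. Same strain lacking NS1 served as positive control.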
Cruzain noTriton: blocks cruzain activity in detergent-free assay; 2.3% of 200,000 active; purified cruzain, Z-FR-AMC fluorescence, no detergent; P25779; Potency, µM, hits mostly inhibitors; further: nearly all actives have a fitted effect of over 40% in size
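Purified cruzain at 1.5 nM, pre-incubated 15 min with compound at room temperature in 100 mM sodium acetate pH 5.5, 5 mM DTT, 0.00005% Triton X-100. Reaction started with 2 uM Z-FR-AMC; AMC fluorescence increase over 60 s gives rate.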
Papain inh: blocks papain protease activity, flagging nonselective cruzain hits; AID 2161; Potency, µM, usual class: inhibitors; shares compounds with Cruzain Triton; purified papain, Z-FR-AMC fluorescence cleavage; 41% of 410 active; further: nearly all actives have a fitted effect of over 35% in size
Target sequence (P00784 whole entry, looked up): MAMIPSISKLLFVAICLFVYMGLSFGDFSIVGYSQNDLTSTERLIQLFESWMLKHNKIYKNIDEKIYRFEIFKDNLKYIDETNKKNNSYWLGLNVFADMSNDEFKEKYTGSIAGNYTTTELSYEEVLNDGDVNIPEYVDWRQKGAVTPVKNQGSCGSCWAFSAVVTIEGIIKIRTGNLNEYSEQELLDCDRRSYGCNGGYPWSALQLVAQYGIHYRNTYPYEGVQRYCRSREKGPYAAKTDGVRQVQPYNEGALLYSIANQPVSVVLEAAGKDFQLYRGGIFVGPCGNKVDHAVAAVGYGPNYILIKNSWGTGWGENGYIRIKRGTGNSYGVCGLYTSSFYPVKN
Large screens that a line does not name were inactive (follow-up assays come after a bar, where shown). This is one part of a sample in which hits are shown more often than they occur. Unless noted, the call rests on the fitted dose curve; in most records, active means well fitted curve in the direction sought with a large enough effect; inconclusive means small, poorly fitted or top-dose-only effect, or another doubt; inactive means no such curve, though single readings can be large; an effect the other way counts as inactive or inconclusive.

CCOC(=O)C1CCCN(C(=O)CCS(=O)(=O)c2cc3c(cc2Cl)NC(=O)CO3)C1 (stereo not given)	none (no result: NS1 function inh)
Cc1ccc2[nH]c(=O)c(NC(N)=S)nc2c1	Cruzain Triton 1.8µM, Cruzain noTriton 1.6µM | Papain inh inactive
CC(C)N(CCC(=O)c1ccc2ccccc2c1)Cc1ccccc1	Cruzain Triton 7.9µM, Cruzain noTriton 7.9µM | Papain inh inactive
O=C(NC1CCCC1)c1ccc2nc(-c3ccco3)c(-c3ccco3)nc2c1	Cruzain Triton 14µM, Cruzain noTriton 5µM | Papain inh 14µM
O=C(Nc1ccc(F)cc1)[C@H](CSCc1ccccc1)N1Cc2ccccc2C1=O	none (no result: NS1 function inh)
N=C1N=C(N)c2cc3ccccc3cc21	none (no result: NS1 function inh)
O=C1OC(c2cc(I)c(O)c(I)c2)(c2cc(I)c(O)c(I)c2)c2ccccc21	none (no result: NS1 function inh)
CN(C)c1ccc(NC(=O)CN2C(=O)c3ccccc3Sc3ccc(C(=O)N4CCCC4)cc32)cc1	none (no result: NS1 function inh)
Cc1ccc(-c2nnc3ccccc3c2C(=O)Nc2ccc(F)cc2)cc1	none (no result: NS1 function inh)
Cc1ccccc1Cn1c(=O)n(CCCCC(=O)NCc2ccc3c(c2)OCO3)c(=O)c2ccccc21	none (no result: NS1 function inh)
O=C(Cc1csc(Nc2nc(=S)[nH]c3ccccc23)n1)N1CCN(c2cccc(C(F)(F)F)c2)CC1	none (no result: Cruzain Triton, Cruzain noTriton)
COc1ccccc1CNC(=O)C1CCCN(c2nnc(-n3c(C)ccc3C)s2)C1 (stereo not given)	none (no result: NS1 function inh)
COc1cccc(Cn2c(=O)c(-c3cc(F)cc(F)c3)nc3cnc(N(C)C)nc32)c1	none (no result: NS1 function inh)
COc1ccc(CNC(=O)c2cc3c(=O)n(C)c4ccccc4c3n2C)c(OC)c1	none (no result: NS1 function inh)
COc1ccc(C(=O)COC(=O)CNC(=O)C2CCCCC2)c(OC)c1	Cruzain Triton 4µM, Cruzain noTriton 6.3µM | Papain inh inactive
Cc1cccc(Nc2nc3c(S(=O)(=O)c4ccc(Br)cc4)nnn3c3ccsc23)c1C	none (no result: NS1 function inh)
CCC(C)C(NCc1cccc(C)c1)C(=O)O (stereo not given)	none (no result: Cruzain Triton, Cruzain noTriton)
Cc1ccc(C)c(-c2csc(-c3c(N)c(C(=O)c4ccc5c(c4)OCO5)n4ccccc34)n2)c1	Cruzain noTriton 3.2µM (no result: NS1 function inh) | Papain inh inactive
CCCCOc1ccc(C(=O)Nc2ccc3c(c2)N(C(C)=O)CCC3)cc1	none (no result: NS1 function inh)
CCOc1ccc(C(=O)N2CCN(Cc3cc(=O)n4nc(-c5ccccc5Cl)sc4n3)CC2)cc1	none (no result: NS1 function inh)
Cn1cc(S(=O)(=O)N2CCCCC2)cc1C(=O)NCc1ccc(Cl)cc1	Cruzain Triton 10µM, Cruzain noTriton inconclusive (no result: NS1 function inh) | Papain inh inactive
C=C(C(C)=O)C(O)c1ccc(C(F)(F)F)cc1 (stereo not given)	none (no result: NS1 function inh)
CCC(C)[C@@H](NC(=O)OC(C)(C)C)c1nnc(S(=O)(=O)Cc2cccc(C)c2)o1 (stereo not given in full)	Cruzain Triton 3.2µM, Cruzain noTriton 7.9µM | Papain inh 13µM
CCCCC(=O)N/N=C/c1ccc(-c2ccc([N+](=O)[O-])cc2)o1	none (no result: Cruzain Triton, Cruzain noTriton)
CC(C)(C)NC(=O)NC(=O)COC(=O)CCC1CCCC1	none (no result: Cruzain Triton, Cruzain noTriton)
COc1ccc(OC)c(C(=O)COC(=O)CNC(=O)C2CCCCC2)c1	Cruzain Triton 4.5µM, Cruzain noTriton 5µM | Papain inh inactive
COc1ccc(-c2nc(C#N)c(NCCCN3CCOCC3)o2)cc1	Cruzain Triton 20µM, NS1 function inh inconclusive | Papain inh 4µM
CCc1ccccc1Nc1ncnc2c1cnn2-c1ccc(Cl)cc1	none (no result: NS1 function inh)
COCc1cc(C)nc2sc3c(c12)NC(c1ccc(O)cc1)N(c1ccc(OC)cc1)C3=O (stereo not given)	Cruzain noTriton inconclusive (no result: NS1 function inh)
Cc1cc(=O)oc2cc(OCC(=O)N3CCOCC3)ccc12	Cruzain Triton 8.9µM | Papain inh 14µM
COc1ccc(OC)c(CNC(=O)C(C)n2c(C)c3cnn(-c4ccccc4)c(=O)c3c2C)c1 (stereo not given)	Cruzain noTriton inconclusive (no result: NS1 function inh)
N#Cc1c(-c2ccccc2)cc(-c2ccco2)c(C#N)c1N	NS1 function inh inconclusive | Papain inh inactive
CCc1ccc(NC(=O)c2sc(-n3nc(C)c(CCC(C)C)c3C)nc2C)cc1	none (no result: NS1 function inh)
OCCN[C@@H]1c2cc(Cl)ccc2-c2c(Cl)cc(Cl)cc21	none
CSCC[C@H](NC(=O)CC(C)(C)C)c1nc2ccccc2[nH]1	none
COc1cc(OC)cc(C(=O)NCC(=O)OCC(=O)c2cc(OC)ccc2OC)c1	none
Cc1ccc(NC(=S)NC(=O)c2ccc(-c3ccc(Cl)cc3)o2)c(O)c1	none
COc1ccc2c(c1)c1nnc(SC)nc1n2C	none
O=C(Nc1nc(-c2ccc(S(=O)(=O)N3CCCCCC3)cc2)cs1)c1cccs1	Cruzain noTriton 3.2µM | Papain inh inactive
O=C(/C=C\c1ccco1)Nc1nc(-c2ccccc2)cs1	none
COC(=O)CCC(C)C1CCC2C3CC[C@H]4CC(O)CC[C@@]4(C)C3CC(O)[C@]12C (stereo not given in full)	Cruzain noTriton inconclusive (no result: NS1 function inh) | Papain inh inactive
Cc1ccc(NC(=S)c2nc3ccccc3[nH]2)c(C)c1	none
COc1ccc(/C=N/NC(=O)c2ccc(Br)cc2)cc1Cn1cc(Cl)cn1	Cruzain noTriton inconclusive | Papain inh inactive
CC(C)(C)NC(=O)COC(=O)CNC(=O)C1CCCCC1	none (no result: Cruzain Triton, NS1 function inh, Cruzain noTriton) | Papain inh inactive
O=C(NC(=S)Nc1nc(-c2cccc3ccccc23)cs1)c1cc2ccccc2o1	Cruzain noTriton 2.5µM | Papain inh inactive
CN1C(=O)C2(c3ccccc31)N(c1cccc(F)c1)C(=O)CS2(=O)=O (stereo not given)	none (no result: NS1 function inh)
O=C(O)c1cc2c(cc1S(=O)(=O)O)[C@H]1[C@@H](C3[C@H]2[C@@]2(Cl)C(Cl)=C(Cl)C3(Cl)C2(Cl)Cl)[C@]2(Cl)C(Cl)=C(Cl)C1(Cl)C2(Cl)Cl (stereo not given in full)	NS1 function inh inconclusive
O=c1c2sc3ccccc3c2n(Cc2ccc(F)cc2)c(=O)n1Cc1ccccc1	none (no result: NS1 function inh)
CCOc1ccc(-c2csc(NC(=O)c3ccc(S(=O)(=O)N4CCc5ccccc5C4)cc3)n2)cc1	Cruzain noTriton 4µM | Papain inh inactive
CN(C)c1ccc(-c2nc(-c3cccs3)c(-c3cccs3)[nH]2)cc1	Cruzain noTriton inconclusive (no result: NS1 function inh)
Cc1ccccc1CN1CCc2nc(Nc3ccc4c(c3)OCCO4)ncc2C1	Cruzain noTriton inconclusive (no result: NS1 function inh)
Cc1ccc(NC(=O)/C=C/c2ccc3c(c2)OCO3)cc1S(=O)(=O)N1CCOCC1	Cruzain Triton 13µM, Cruzain noTriton 20µM | Papain inh inactive
CCN(CC)c1ccc(NC(=O)C2COc3ccc(OC)cc3C2)c(C)c1 (stereo not given)	none (no result: NS1 function inh)
CCOc1ccc(-c2cc(C(=O)Oc3ccc(C#N)cc3)no2)cc1	none (no result: NS1 function inh)
CCOC(=O)C1CCN(C(=O)c2ccc(OC)cc2OC)CC1	none
N#Cc1nc(-c2ccc(F)cc2)oc1NCCN1CCOCC1	none
CC(C)CC(=O)OC1C(N2CCOCC2)c2c(ccc(/C=C/C(=O)N3CCOCC3)c2O)OC1(C)C (stereo not given)	Cruzain noTriton inconclusive | Papain inh 14µM
CSCC[C@H](NC(=O)COc1ccc(Cl)cc1Cl)c1nc2ccccc2[nH]1	Cruzain Triton 6.3µM | Papain inh inactive
CNc1ncncc1-c1ccccc1C(F)(F)F	none (no result: NS1 function inh)
CCC(=O)N/N=C/c1ccc(-c2ccc([N+](=O)[O-])cc2)o1	none (no result: Cruzain Triton, Cruzain noTriton)
O=C(NCCO)c1ccc2nc(-c3ccco3)c(-c3ccco3)nc2c1	Cruzain Triton 13µM, Cruzain noTriton 13µM | Papain inh 32µM
CC(C)NC(=O)COC(=O)CNC(=O)C1CCCCC1	none (no result: Cruzain Triton, NS1 function inh, Cruzain noTriton) | Papain inh inactive
CC(=O)Nc1ccc(/C=C/c2nc3ccccc3o2)cc1	none (no result: Cruzain Triton, Cruzain noTriton)
CCc1ccc(C(=O)c2cnc3ccc(C)cc3c2S(=O)(=O)c2ccc(OC)cc2)cc1	none (no result: NS1 function inh)
Cc1cc(C)cc(N2C(=O)CS(=O)(=O)C23C(=O)N(C)c2ccccc23)c1 (stereo not given)	none (no result: NS1 function inh)

Compound activity: PubChem, National Center for Advancing Translational Sciences (NCATS)
